# PubChem BioAssay (Tox21)
# Several values for one entry are separate records, joined by “and”; a condition that tells them apart may be missing. Equal values may be shown once. Inconclusive results are not listed. Where a call stands in place of a potency, no number is given. The source holds several records for some structures; these can differ, active in one and inactive in another. Activity calls are given as the source filed them. Unless noted, the call rests on the fitted dose curve; in most records, active means well fitted curve in the direction sought with a large enough effect in the repeat runs; inconclusive means weak or mixed curves; inactive means no such curve, though single readings can be large; an effect the other way counts as inactive or inconclusive.
# Legend:
# [1] = target: Retinoic acid receptor RXR-alpha (Homo sapiens) (UniProt P19793); experiment: qHTS assay to identify small molecule agonists of the RXR signaling pathway (AID 1159527; calls by dose curve; further: nearly all actives have a fitted effect of over 35% in size; further: potency means the concentration at half of the fitted maximal effect)
# How it was run: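 Cells plated at 2,000/well, rested 5 hr at 37 C, pin-dosed with DMSO compound solutions, incubated 16 hr, then loaded with B/G FRET substrate for 2 hr at RT before dual-emission fluorescence reading.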
# [2] = qHTS assay to identify small molecule agonists of the RXR signaling pathway - cell viability counter screen (AID 1159529); further: nearly all actives have a fitted effect of over 50% in size; further: potency means the concentration at half of the fitted maximal effect
# How it was run: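 Steps: seed RXR-alpha-UAS-bla HEK 293T cells in assay medium containing 2% charcoal-stripped FBS; incubate 5 hr; add compounds in DMSO; incubate 16 hr at 37 C; after the bla read, add CellTiter-Glo and read luminescence at 30 min.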
# [3] = qHTS assay to identify small molecule antagonists of the retinoid acid receptor (RAR) signaling pathway - cell viability counter screen (AID 1159551); further: nearly all actives have a fitted effect of over 35% in size
# How it was run: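 Following overnight attachment, C3RL4 reporter cells received DMSO-dissolved compounds and then retinol (1 uM final). Six hours later at 37 C, ATP content was measured by CellTiter-Glo luminescence.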
# [4] = qHTS assay to identify small molecule antagonists of the retinoic acid receptor (RAR) signaling pathway (AID 1159552; further: nearly all actives have a fitted effect of over 50% in size)
# How it was run: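 Retinol at 1 uM final stimulated RARE-luciferase expression in C3RL4 cells exposed to test compounds for 6 hr at 37 C. Reduced luminescence, read 30 min after detection reagent, indicated pathway antagonism.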
# [5] = qHTS assay to identify small molecule agonists of the retinoic acid receptor (RAR) signaling pathway (AID 1159553); settings: C3RL4 RARE luciferase reporter, agonist, 6 h; activation: at 73.3 µM (top of the series) unless noted; further: potency means the concentration at half of the fitted maximal effect
# How it was run: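 Cell line C3RL4, RARE luciferase reporter. Treatment: compounds in DMSO, 6 hr, 37 C, 5% CO2, after overnight plating. Detection: luminescence, 30 min RT after reagent.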
# Retinoic acid receptor RXR-alpha (Homo sapiens), sequence (P19793 whole entry, looked up): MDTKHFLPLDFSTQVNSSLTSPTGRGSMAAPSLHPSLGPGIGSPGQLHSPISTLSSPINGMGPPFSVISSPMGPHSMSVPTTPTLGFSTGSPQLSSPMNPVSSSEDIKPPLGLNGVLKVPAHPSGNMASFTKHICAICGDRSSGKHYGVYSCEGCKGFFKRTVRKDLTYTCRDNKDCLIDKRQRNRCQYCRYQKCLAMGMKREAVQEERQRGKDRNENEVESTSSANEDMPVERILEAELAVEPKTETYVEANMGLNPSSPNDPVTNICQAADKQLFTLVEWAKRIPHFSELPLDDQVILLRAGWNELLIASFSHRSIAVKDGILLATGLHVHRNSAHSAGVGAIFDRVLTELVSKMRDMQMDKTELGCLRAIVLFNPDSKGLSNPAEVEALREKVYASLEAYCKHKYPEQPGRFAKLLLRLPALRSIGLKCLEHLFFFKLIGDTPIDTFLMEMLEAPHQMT
Compound,Potency [1],Potency [2],Potency [3],Potency [4],Potency [5]
CCCCCc1cc(O)cc(O)c1,inactive,inactive,inactive,,
c1ccc(-c2cccc(-c3ccccc3)c2)cc1,inactive,inactive,inactive,inactive,6.93 µM (active) and 4.86 µM (active)
CCCCCCOC(=O)c1ccccc1C(=O)OCCCCCC,inactive,inactive,inactive,inactive,inactive
CCCCN(CCCC)N=O,inactive,inactive,inactive,,
CN(C)c1ccc(C(=O)c2ccc(N(C)C)cc2)cc1,inactive,inactive,inactive,inactive,1.21 µM (active) and 1.22 µM (active)
Nc1cccnc1,inactive,inactive,inactive,inactive,inactive
c1ccc(P(c2ccccc2)c2ccccc2)cc1,inactive,inactive,inactive,,
CC1(C)C(C=C(Cl)Cl)C1C(=O)OC(C#N)c1cccc(Oc2ccccc2)c1 (centres undefined),inactive,inactive,inactive,inactive,inactive
CCC(C)(c1ccc(O)cc1)c1ccc(O)cc1,inactive,inactive,inactive,,
CC(C)(C)c1ccccc1O,inactive,inactive,inactive,,
CCN(CC)C(=O)/C(Cl)=C(\C)OP(=O)(OC)OC,inactive,inactive,inactive,inactive,inactive
Oc1ccc(-c2ccccc2)cc1,5.42 µM (active) and inactive,inactive,inactive,inactive,
Cc1ccc2c(c1N)C(=O)c1ccccc1C2=O,inactive,inactive,inactive,inactive,1.7 µM (active) and 1.93 µM (active)
O=[N+]([O-])c1c(Cl)c(Cl)c(Cl)c(Cl)c1Cl,6.89 µM (active) and inactive,inactive,inactive,inactive,inactive
Nc1c(Cl)cc([N+](=O)[O-])cc1Cl,inactive,inactive,inactive,inactive,inactive
ClC1C(Cl)C(Cl)C(Cl)C(Cl)C1Cl (centres undefined),inactive,inactive and 43.6 µM (active),inactive,inactive,inactive
NCc1cccnc1,inactive,inactive,inactive,inactive,inactive
CNC(=O)Oc1cccc2c1OC(C)(C)O2,inactive,inactive,inactive,,
C=CCc1ccc2c(c1)OCO2,inactive,inactive,inactive,inactive,inactive
C[C@]12CCC(=O)C(O)=C1CC[C@@H]1[C@@H]2CC[C@]2(C)C(=O)CC[C@@H]12,inactive,,inactive,,
